# Results filed as inconclusive are left out. Where a structure was tested more than once in an assay, its records may differ in their call. Active and inactive are the calls of the source. The calls were made as follows, unless noted: active = hit-call score of the fitted dose curve at least 0.9, where 1 is the maximum; inconclusive = response in the unintended direction; inactive = score below 0.9.
# Experiments:
# [1] = biological target: X-box-binding protein 1 (Homo sapiens) (UniProt P17861); assay: ATG_Xbp1_CIS: Attagene CIS-FACTORIAL HepG2 Assay for human X-box Binding Protein 1 (XBP1) (AID 2282972; active = hit-call score of the fitted dose curve at least 0.9, where 1 is the maximum; inactive = score below 0.9); settings: HepG2 XBP1 cis-element reporter, Attagene multiplex; actives raise or lower the signal
# Method in brief: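 HepG2, transient MRTU transfection (cis-promoter driven), 24 h compound exposure. Total RNA → oligo(dT) RT → PCR → 6-FAM labeling → HpaI cut → CE. Bidirectional fit vs DMSO.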
# [2] = ATG_M_19_TRANS: Attagene TRANS-FACTORIAL HepG2 Assay for M19 Transcription Factor (Internal Marker) (AID 2282974); settings: HepG2 Attagene TRANS-FACTORIAL M19 internal marker reporter
# Method in brief: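 Cells: human HepG2, transiently transfected with multiplexed reporter transcription units. Exposure: 24 h. Detection: RT-PCR of reporter mRNA with capillary electrophoresis. Analysis: gain-of-signal vs DMSO.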
# [3] = ATG_GAL4_TRANS: Attagene TRANS-FACTORIAL HepG2 Assay for GAL4 (Internal Marker) (AID 2282976); settings: HepG2 Attagene TRANS GAL4 internal marker reporter
# Method in brief: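 Fluorescence from capillary electrophoresis of labelled RT-PCR products quantifies reporter mRNA induction after 24 h dosing of HepG2 cells carrying transfected GAL4-UAS reporter transcription units. Vehicle DMSO serves as baseline.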
# [4] = biological target: Oxysterols receptor LXR-beta (Homo sapiens) (UniProt P55055); assay: ATG_LXRb_TRANS: Attagene TRANS-FACTORIAL HepG2 Assay for human Liver X Receptor beta (LXRb) (AID 2282981); settings: HepG2 Attagene TRANS GAL4-LXRb reporter, mRNA
# Oxysterols receptor LXR-beta (Homo sapiens), sequence (P55055 whole entry, looked up, the tested form may be a part): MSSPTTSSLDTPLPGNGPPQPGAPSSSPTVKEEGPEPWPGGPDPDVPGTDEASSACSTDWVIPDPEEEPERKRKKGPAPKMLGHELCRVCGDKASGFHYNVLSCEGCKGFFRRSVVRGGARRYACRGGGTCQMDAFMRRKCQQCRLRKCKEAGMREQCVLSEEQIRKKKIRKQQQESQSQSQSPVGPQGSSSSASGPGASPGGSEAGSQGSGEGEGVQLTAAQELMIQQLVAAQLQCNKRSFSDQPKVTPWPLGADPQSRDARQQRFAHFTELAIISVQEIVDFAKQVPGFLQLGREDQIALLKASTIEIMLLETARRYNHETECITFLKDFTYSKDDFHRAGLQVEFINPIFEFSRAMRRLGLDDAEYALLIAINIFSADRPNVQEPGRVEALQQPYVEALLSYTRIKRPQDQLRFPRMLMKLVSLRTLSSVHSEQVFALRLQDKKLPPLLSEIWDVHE
# Method in brief: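 Transient transfection HepG2 (multiplexed RTUs, GAL4-UAS); NR-Gal4 chimera; 24 h exposure; RNA → RT-PCR → 6-FAM primer extension → HpaI → CE; increase vs DMSO.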
# [5] = biological target: Transcriptional activator Myb (Homo sapiens) (UniProt P10242); assay: ATG_Myb_CIS: Attagene CIS-FACTORIAL HepG2 Assay for human Myeloblastosis (Myb) Proto-Oncogene Transcription Factor (AID 2282986; active = hit-call score of the fitted dose curve at least 0.9, where 1 is the maximum; inactive = score below 0.9); settings: HepG2 Attagene CIS-FACTORIAL Myb reporter transcription; actives raise or lower the signal
# Transcriptional activator Myb (Homo sapiens), sequence (P10242 whole entry, looked up): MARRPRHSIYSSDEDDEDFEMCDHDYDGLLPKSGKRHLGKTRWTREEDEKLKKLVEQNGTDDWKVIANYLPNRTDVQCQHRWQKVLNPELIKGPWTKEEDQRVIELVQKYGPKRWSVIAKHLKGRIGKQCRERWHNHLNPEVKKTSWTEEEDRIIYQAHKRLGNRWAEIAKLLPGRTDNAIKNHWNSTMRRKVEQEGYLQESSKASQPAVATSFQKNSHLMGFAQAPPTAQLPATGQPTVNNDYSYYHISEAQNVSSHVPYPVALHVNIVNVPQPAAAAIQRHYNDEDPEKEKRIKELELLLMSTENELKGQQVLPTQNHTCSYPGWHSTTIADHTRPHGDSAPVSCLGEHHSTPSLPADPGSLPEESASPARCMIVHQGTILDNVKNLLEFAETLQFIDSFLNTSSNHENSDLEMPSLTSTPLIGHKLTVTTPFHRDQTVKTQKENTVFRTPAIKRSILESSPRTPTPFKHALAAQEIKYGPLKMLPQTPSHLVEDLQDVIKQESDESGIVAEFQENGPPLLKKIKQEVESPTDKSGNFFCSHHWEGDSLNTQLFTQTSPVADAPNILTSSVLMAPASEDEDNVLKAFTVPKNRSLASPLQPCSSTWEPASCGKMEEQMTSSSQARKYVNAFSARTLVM
# Method in brief: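 Steps: transfect HepG2 with cis-regulated reporter units; dose with chemical for 24 h; isolate RNA, reverse-transcribe, PCR-amplify and FAM-label reporter sequences; digest with HpaI; resolve by capillary electrophoresis. Activity fitted in both directions relative to DMSO.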
# [6] = biological target: Nuclear respiratory factor 1 (Homo sapiens) (UniProt Q16656); assay: ATG_NRF1_CIS: Attagene CIS-FACTORIAL HepG2 Assay for human Nuclear Respiratory Factor 1 (NRF1) Orphan Gene (AID 2282987; active = hit-call score of the fitted dose curve at least 0.9, where 1 is the maximum; inactive = score below 0.9); settings: HepG2 NRF1 cis-element reporter, Attagene multiplex; actives raise or lower the signal
# Nuclear respiratory factor 1 (Homo sapiens), sequence (Q16656 whole entry, looked up, the tested form may be a part): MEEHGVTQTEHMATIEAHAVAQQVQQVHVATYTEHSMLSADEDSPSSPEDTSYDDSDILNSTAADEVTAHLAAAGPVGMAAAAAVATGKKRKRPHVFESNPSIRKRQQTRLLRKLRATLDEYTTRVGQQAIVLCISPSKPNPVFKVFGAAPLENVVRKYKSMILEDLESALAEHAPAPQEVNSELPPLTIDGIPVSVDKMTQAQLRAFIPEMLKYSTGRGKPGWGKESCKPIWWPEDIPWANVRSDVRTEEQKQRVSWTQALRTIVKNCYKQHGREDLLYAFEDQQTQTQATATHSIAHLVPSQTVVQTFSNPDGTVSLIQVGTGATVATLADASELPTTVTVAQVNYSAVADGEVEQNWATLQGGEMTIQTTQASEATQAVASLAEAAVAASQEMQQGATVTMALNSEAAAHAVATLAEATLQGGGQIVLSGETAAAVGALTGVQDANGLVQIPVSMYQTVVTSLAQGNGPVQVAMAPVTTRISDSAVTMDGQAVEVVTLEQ
# Method in brief: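 Fluorescence intensity of labelled reporter cDNA fragments, resolved by capillary electrophoresis, served as readout for NRF1 cis-element activity. Transiently transfected HepG2 cells were dosed for 24 hours; activity in either direction was fitted against DMSO negative control.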
# [7] = ATG_NFI_CIS: Attagene CIS-FACTORIAL HepG2 Assay for human Nuclear Factor I (NFI) (AID 2282989; active = hit-call score of the fitted dose curve at least 0.9, where 1 is the maximum; inactive = score below 0.9); settings: HepG2 cis-regulatory reporter, NFI response element transcription; actives raise or lower the signal
# Method in brief: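 Read-out: reporter mRNA via RT-PCR plus capillary electrophoresis with fluorescence detection. Transiently transfected HepG2 (endogenous TF activity on cis promoters), 24 h compound exposure; gain or loss of signal fitted against DMSO.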
# [8] = biological target: Myc proto-oncogene protein (Homo sapiens) (UniProt P01106); assay: ATG_Myc_CIS: Attagene CIS-FACTORIAL HepG2 Assay for human Myelocytomatosis (Myc) Proto-Oncogene Transcription Factor (AID 2282990; active = hit-call score of the fitted dose curve at least 0.9, where 1 is the maximum; inactive = score below 0.9); settings: HepG2, Attagene cis-reporter transcription factor activity; actives raise or lower the signal
# Myc proto-oncogene protein (Homo sapiens), sequence (P01106 whole entry, looked up): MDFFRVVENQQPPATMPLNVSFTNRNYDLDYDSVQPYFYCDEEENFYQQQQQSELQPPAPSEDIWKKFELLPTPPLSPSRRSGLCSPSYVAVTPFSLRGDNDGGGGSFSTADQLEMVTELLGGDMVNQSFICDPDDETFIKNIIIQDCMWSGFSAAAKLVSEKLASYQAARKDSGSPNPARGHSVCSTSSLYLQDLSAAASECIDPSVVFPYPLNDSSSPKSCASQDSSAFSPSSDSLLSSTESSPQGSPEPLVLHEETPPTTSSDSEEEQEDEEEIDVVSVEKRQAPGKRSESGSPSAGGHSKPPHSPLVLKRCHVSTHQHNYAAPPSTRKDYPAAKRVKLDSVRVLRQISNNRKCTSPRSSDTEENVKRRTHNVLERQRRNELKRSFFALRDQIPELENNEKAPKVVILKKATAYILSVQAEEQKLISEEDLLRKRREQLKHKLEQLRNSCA
# Method in brief: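 HepG2, transient MRTU transfection (cis promoters, endogenous TFs); 24 h dosing; TriZol RNA → oligo(dT) RT → PCR → 6-FAM primer extension → HpaI cut → CE. Bidirectional fit vs DMSO.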
# [9] = biological target: Bile acid receptor (Homo sapiens) (UniProt Q96RI1); assay: ATG_FXR_TRANS: Attagene TRANS-FACTORIAL HepG2 Assay for Farnesoid X Receptor (FXR) (AID 2282979); settings: HepG2 Attagene TRANS FXR-GAL4 reporter transcription;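 also: hits raise reporter mRNA above DMSO so AC50 marks FXR activation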
# Bile acid receptor (Homo sapiens), sequence (Q96RI1 whole entry, looked up, the tested form may be a part): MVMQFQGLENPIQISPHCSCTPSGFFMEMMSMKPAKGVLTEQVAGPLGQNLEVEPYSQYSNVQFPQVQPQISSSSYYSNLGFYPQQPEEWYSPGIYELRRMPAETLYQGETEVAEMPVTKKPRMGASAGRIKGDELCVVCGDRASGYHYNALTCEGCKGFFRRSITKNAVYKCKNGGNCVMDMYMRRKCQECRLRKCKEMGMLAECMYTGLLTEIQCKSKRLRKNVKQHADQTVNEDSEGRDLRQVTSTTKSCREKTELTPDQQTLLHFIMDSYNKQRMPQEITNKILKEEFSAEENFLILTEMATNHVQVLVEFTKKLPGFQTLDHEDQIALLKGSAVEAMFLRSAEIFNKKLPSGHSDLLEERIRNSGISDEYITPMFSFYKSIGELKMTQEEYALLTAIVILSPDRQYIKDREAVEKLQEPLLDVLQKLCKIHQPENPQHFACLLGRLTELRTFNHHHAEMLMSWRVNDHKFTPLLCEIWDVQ
# Method in brief: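 Chimeric FXR-GAL4 activity in transiently transfected human HepG2 liver cells is scored as induction of reporter mRNA after 24 h of dosing. Detection uses RT-PCR with fluorescent labelling and capillary electrophoresis, with DMSO serving as baseline.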
# [10] = biological target: Oxysterols receptor LXR-alpha (Homo sapiens) (UniProt Q13133); assay: ATG_LXRa_TRANS: Attagene TRANS-FACTORIAL HepG2 Assay for human Liver X Receptor alpha (LXRa) (AID 2282980); settings: HepG2 Attagene TRANS reporter, LXRa transactivation
# Oxysterols receptor LXR-alpha (Homo sapiens), sequence (Q13133 whole entry, looked up): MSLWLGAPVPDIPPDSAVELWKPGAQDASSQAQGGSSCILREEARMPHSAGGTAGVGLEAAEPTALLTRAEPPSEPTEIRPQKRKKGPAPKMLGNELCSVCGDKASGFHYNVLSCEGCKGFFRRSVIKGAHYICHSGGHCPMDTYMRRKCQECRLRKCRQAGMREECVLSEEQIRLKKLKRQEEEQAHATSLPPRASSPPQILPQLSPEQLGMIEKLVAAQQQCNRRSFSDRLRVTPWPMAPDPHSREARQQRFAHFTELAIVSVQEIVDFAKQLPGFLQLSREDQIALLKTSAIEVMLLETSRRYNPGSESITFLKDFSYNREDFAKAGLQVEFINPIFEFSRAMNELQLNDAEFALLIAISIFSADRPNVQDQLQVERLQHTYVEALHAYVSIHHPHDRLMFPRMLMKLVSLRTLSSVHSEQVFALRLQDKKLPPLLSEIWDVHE
# Method in brief: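 Transient HepG2 transfectants, 24 h dosing, RT-PCR/CE mRNA reporter quantitation; gain-of-signal vs DMSO.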
# [11] = biological target: Hepatocyte nuclear factor 4-alpha (Homo sapiens) (UniProt P41235); assay: ATG_HNF4a_TRANS: Attagene TRANS-FACTORIAL HepG2 Assay for human Hepatocyte Nuclear Factor 4 alpha (HNF4a) (AID 2282982); settings: HepG2 HNF4a transactivation reporter, mRNA readout
# Hepatocyte nuclear factor 4-alpha (Homo sapiens), sequence (P41235 whole entry, looked up, the tested form may be a part): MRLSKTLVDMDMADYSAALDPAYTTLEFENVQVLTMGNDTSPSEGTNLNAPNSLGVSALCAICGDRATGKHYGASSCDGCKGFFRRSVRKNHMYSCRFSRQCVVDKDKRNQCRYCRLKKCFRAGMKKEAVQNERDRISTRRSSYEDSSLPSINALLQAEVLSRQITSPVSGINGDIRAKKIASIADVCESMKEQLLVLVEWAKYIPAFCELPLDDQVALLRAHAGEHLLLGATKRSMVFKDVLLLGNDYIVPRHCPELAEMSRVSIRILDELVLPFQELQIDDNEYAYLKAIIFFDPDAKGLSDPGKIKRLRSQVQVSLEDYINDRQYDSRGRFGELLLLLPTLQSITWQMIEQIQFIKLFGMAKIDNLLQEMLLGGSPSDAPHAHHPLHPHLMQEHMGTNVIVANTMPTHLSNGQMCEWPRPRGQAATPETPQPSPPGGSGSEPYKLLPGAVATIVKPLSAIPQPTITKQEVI
# Method in brief: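 Readout is fluorescent reporter-transcript fragments resolved by capillary electrophoresis after RT-PCR from HepG2 cells dosed for 24 h. Cells carried transfected GAL4-UAS reporter constructs measuring exogenous NR-GAL4 chimera activity; DMSO served as baseline.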
# [12] = ATG_M_32_TRANS: Attagene TRANS-FACTORIAL HepG2 Assay for M32 Transcription Factor (Internal Marker) (AID 2282984); settings: HepG2 Attagene TRANS M32 internal marker reporter;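 also: transcript level of a background control reporter unit measured by RT-PCR and capillary electrophoresis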
# Method in brief: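 Measures reporter mRNA induction in human HepG2 liver cells after 24 h chemical treatment. Transcripts from transiently transfected GAL4-UAS reporter units are amplified, fluorescently labelled and sized by capillary electrophoresis; gain of signal relative to DMSO.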
# [13] = biological target: Nuclear receptor subfamily 4 group A member 2 (Homo sapiens) (UniProt P43354); assay: ATG_NURR1_TRANS: Attagene TRANS-FACTORIAL HepG2 Assay for human Nuclear Receptor Related Protein 1 (NURR1) (AID 2282985); settings: HepG2 Attagene TRANS reporter, mRNA readout
# Nuclear receptor subfamily 4 group A member 2 (Homo sapiens), sequence (P43354 whole entry, looked up, the tested form may be a part): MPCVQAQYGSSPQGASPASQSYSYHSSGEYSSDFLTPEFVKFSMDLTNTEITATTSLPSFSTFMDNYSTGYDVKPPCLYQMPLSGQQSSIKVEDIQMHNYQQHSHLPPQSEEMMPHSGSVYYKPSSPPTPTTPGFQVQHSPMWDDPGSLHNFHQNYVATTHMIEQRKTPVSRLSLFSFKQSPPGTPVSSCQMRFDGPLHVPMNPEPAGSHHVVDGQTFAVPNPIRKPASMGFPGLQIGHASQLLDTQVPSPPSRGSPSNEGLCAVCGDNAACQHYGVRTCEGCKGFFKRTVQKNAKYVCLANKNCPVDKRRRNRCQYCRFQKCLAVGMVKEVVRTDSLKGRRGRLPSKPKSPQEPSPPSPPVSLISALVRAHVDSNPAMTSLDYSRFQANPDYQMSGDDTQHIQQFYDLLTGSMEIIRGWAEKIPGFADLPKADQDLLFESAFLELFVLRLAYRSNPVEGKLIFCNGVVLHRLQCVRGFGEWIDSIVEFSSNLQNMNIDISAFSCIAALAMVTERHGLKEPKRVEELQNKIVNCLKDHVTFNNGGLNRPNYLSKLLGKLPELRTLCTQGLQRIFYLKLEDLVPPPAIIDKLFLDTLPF
# Method in brief: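 Transient transfection of HepG2, human liver cells, with multiple GAL4-UAS reporter transcription units. Cells dosed 24 h, RNA isolated, reverse-transcribed, PCR-amplified, FAM-labelled, HpaI-digested, sized by capillary electrophoresis. DMSO served as negative control.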
# [14] = biological target: Estrogen-related receptor gamma (Homo sapiens) (UniProt P62508); assay: ATG_ERRg_TRANS: Attagene TRANS-FACTORIAL HepG2 Assay for human Estrogen-Related Receptor gamma (ERRg) (AID 2282977); settings: HepG2 Attagene TRANS reporter, ERRg transactivation;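 also: hits increase reporter signal over DMSO so potencies reflect activators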
# Method in brief: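 HepG2 cells transiently transfected with multiplexed GAL4-UAS reporter units driven by chimeric NR-Gal4 proteins; 24 h exposure. Reporter mRNA quantified by RT-PCR, fluorescent labelling, HpaI digestion and capillary electrophoresis; gain of signal vs DMSO.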
# [15] = biological target: Glucocorticoid receptor (Homo sapiens) (UniProt P04150); assay: ATG_GR_TRANS: Attagene TRANS-FACTORIAL HepG2 Assay for human Glucocorticoid Receptor (GR) (AID 2282978); settings: HepG2 Attagene TRANS GR reporter, mRNA transcription;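 also: activators score as hits since higher reporter transcript over DMSO is fitted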
# Glucocorticoid receptor (Homo sapiens), sequence (P04150 whole entry, looked up, the tested form may be a part): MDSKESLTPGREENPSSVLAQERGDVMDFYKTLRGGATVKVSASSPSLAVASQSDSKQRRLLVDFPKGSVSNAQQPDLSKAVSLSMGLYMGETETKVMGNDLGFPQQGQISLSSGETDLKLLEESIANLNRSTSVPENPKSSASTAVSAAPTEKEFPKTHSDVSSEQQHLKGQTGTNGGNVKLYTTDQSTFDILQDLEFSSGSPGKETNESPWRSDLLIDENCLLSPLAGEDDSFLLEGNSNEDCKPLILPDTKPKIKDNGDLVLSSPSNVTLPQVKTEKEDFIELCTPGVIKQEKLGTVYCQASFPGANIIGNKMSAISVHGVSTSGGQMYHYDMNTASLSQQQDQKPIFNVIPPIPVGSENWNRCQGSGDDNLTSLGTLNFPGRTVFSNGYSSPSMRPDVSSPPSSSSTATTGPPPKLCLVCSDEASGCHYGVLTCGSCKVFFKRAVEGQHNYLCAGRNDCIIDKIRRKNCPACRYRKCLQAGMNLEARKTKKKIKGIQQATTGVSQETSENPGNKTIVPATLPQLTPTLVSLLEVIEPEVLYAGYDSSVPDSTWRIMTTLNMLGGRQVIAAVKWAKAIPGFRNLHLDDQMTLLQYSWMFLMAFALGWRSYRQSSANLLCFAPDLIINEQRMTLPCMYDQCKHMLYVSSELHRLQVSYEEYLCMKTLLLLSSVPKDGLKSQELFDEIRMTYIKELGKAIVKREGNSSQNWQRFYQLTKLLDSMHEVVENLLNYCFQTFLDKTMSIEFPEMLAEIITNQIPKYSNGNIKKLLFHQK
# Method in brief: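 In this trans-factorial format, exogenous NR-GAL4 chimeric proteins in transfected HepG2 cells regulate GAL4-UAS reporter transcription. After 24 h treatment, reporter mRNA induction relative to DMSO is read by RT-PCR and capillary electrophoresis.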
# [16] = ATG_M_06_TRANS: Attagene TRANS-FACTORIAL HepG2 Assay for M06 Transcription Factor (Internal Marker) (AID 2282983); settings: HepG2 Attagene TRANS M06 internal marker reporter;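 also: reporter transcript level by RT-PCR then capillary electrophoresis fluorescence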
# Method in brief: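 Measured by capillary electrophoresis of fluorescently labelled RT-PCR products, this endpoint reflects reporter mRNA in HepG2 cells harbouring exogenous NR-GAL4 reporter constructs after 24 h exposure, with DMSO as baseline.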
compound,measurement,setting,value
COc1cc([N+](=O)[O-])ccc1N,outcome,[1],inactive
same,outcome,[2],inactive
same,outcome,[3],inactive
same,outcome,[4],inactive
same,outcome,[5],inactive
same,outcome,[6],inactive
same,outcome,[7],inactive
same,outcome,[8],inactive
O=C(CCCN1CCC(O)(c2ccc(Cl)cc2)CC1)c1ccc(F)cc1,outcome,[2],inactive
same,outcome,[5],inactive
same,outcome,[8],inactive
C=CC(=O)OCCN(CC)CC,AC50,[1],29 µM (active)
same,outcome,[2],inactive
same,outcome,[3],inactive
same,outcome,[9],inactive
same,outcome,[10],inactive
same,outcome,[4],inactive
same,outcome,[11],inactive
same,outcome,[12],inactive
same,outcome,[13],inactive
same,outcome,[5],inactive
same,outcome,[6],inactive
same,outcome,[8],inactive
CS(=O)(=O)c1ccc([C@@H](CC2CCCC2)C(=O)Nc2cnccn2)cc1Cl,AC50,[1],70.7 µM (active)
same,outcome,[14],inactive
same,outcome,[15],inactive
same,outcome,[4],inactive
same,outcome,[16],inactive
same,outcome,[12],inactive
same,AC50,[8],165 µM (active)
CCCCCCCCCCCC[N+](C)(C)Cc1ccccc1,outcome,[15],inactive
same,outcome,[10],inactive
same,outcome,[4],inactive
same,outcome,[11],inactive
same,outcome,[16],inactive
same,outcome,[12],inactive
same,outcome,[13],inactive
same,AC50,[5],11.1 µM (active)
same,outcome,[5],inactive
same,outcome,[6],inactive
same,outcome,[7],inactive
same,outcome,[8],inactive
CC(C)(C)c1ccc(O)c(O)c1,outcome,[1],inactive
same,outcome,[3],inactive
same,outcome,[15],inactive
same,outcome,[9],inactive
same,outcome,[10],inactive
same,outcome,[4],inactive
same,outcome,[11],inactive
same,outcome,[16],inactive
same,outcome,[12],inactive
same,outcome,[13],inactive
same,outcome,[5],inactive
same,outcome,[6],inactive
same,outcome,[7],inactive
same,outcome,[8],inactive
c1ccc2c(c1)CCC2,outcome,[1],inactive
same,outcome,[2],inactive
same,outcome,[3],inactive
same,outcome,[15],inactive
same,outcome,[9],inactive
same,outcome,[4],inactive
same,outcome,[5],inactive
same,outcome,[6],inactive
same,outcome,[7],inactive
same,outcome,[8],inactive
NS(=O)(=O)O,outcome,[1],inactive
same,outcome,[2],inactive
same,outcome,[3],inactive
same,outcome,[15],inactive
same,outcome,[10],inactive
same,outcome,[4],inactive
same,outcome,[11],inactive
same,outcome,[12],inactive
same,outcome,[13],inactive
same,outcome,[5],inactive
same,outcome,[6],inactive
same,outcome,[7],inactive
same,outcome,[8],inactive
c1ccc(CNc2ncnc3c2ncn3C2CCCCO2)cc1 (stereo not given),outcome,[1],inactive
same,outcome,[15],inactive
same,outcome,[9],inactive
same,outcome,[10],inactive
same,outcome,[4],inactive
same,outcome,[16],inactive
same,outcome,[12],inactive
same,outcome,[13],inactive
same,outcome,[5],inactive
same,outcome,[6],inactive
same,outcome,[7],inactive
same,outcome,[8],inactive
CC1CNCC(C)O1 (stereo not given),outcome,[1],inactive
same,outcome,[3],inactive
same,outcome,[15],inactive
same,outcome,[9],inactive
same,outcome,[10],inactive
same,outcome,[4],inactive
same,outcome,[11],inactive
same,outcome,[16],inactive
same,outcome,[12],inactive
same,outcome,[6],inactive
same,outcome,[8],inactive
CCO[Si](C)(C)OCC,outcome,[1],inactive
same,outcome,[2],inactive
same,outcome,[3],inactive
same,outcome,[14],inactive
same,outcome,[15],inactive
same,outcome,[4],inactive
same,outcome,[11],inactive
same,outcome,[12],inactive
same,outcome,[13],inactive
same,outcome,[5],inactive
same,outcome,[6],inactive
same,outcome,[7],inactive
same,outcome,[8],inactive
Cc1[nH]nc2c1N=C(c1ccccc1Cl)c1cc([N+](=O)[O-])ccc1N2,outcome,[1],inactive
same,outcome,[15],inactive
same,outcome,[9],inactive
same,outcome,[10],inactive
same,outcome,[4],inactive
same,outcome,[16],inactive
same,outcome,[12],inactive
same,outcome,[13],inactive
same,outcome,[5],inactive
same,AC50,[6],1.16 µM (active)
same,AC50,[7],0.554 µM (active)
same,AC50,[8],0.353 µM (active)
CCCCCCCCCCCCCCC,outcome,[2],inactive
same,outcome,[3],inactive
same,outcome,[15],inactive
same,outcome,[4],inactive
same,outcome,[13],inactive
same,outcome,[5],inactive
same,outcome,[6],inactive
same,outcome,[8],inactive
FCOC(C(F)(F)F)C(F)(F)F,outcome,[2],inactive
same,outcome,[3],inactive
same,outcome,[15],inactive
same,outcome,[5],inactive
same,outcome,[6],inactive
same,outcome,[7],inactive
same,outcome,[8],inactive
CC(O)COc1ccccc1 (stereo not given),outcome,[1],inactive
same,outcome,[2],inactive
same,outcome,[15],inactive
same,outcome,[10],inactive
same,AC50,[4],26.1 µM (active)
same,outcome,[12],inactive
same,outcome,[5],inactive
same,outcome,[6],inactive
same,outcome,[7],inactive
same,outcome,[8],inactive
CCCCC=O,outcome,[1],inactive
same,outcome,[3],inactive
same,outcome,[15],inactive
same,outcome,[9],inactive
same,outcome,[5],inactive
same,outcome,[6],inactive
same,outcome,[7],inactive
same,outcome,[8],inactive
CCCCN(C)C,outcome,[1],inactive
same,outcome,[15],inactive
same,outcome,[4],inactive
same,outcome,[11],inactive
same,outcome,[16],inactive
same,outcome,[13],inactive
same,outcome,[5],inactive
same,outcome,[6],inactive
same,outcome,[7],inactive
same,outcome,[8],inactive
